Sampled rows, rich in hits. Any-hit rate of the full collection: about 5.4%.
RORg inh = qHTS for inhibitors of ROR gamma transcriptional activity | Nuclear receptor ROR-gamma (Mus musculus), P51450 | Drosophila S2 Gal4-RORgamma UAS-luciferase reporter, 20 h | Potency, µM (titrated, usually from 53.6 µM), actives largely listed as inhibitors | hit rate 5.4% among 310,000 | AID 2551, 2010; also: nearly all actives have a fitted effect of over 60% in size
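Schneider cells (Drosophila), stable Gal4 DBD–ROR gamma + UAS-luc; 1 hr cmpd preincubation; Cu2+ induction 700 uM final; 20 hr ambient; luminescence.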
VP16 counter = VP16 counterscreen qHTS for inhibitors of ROR gamma transcriptional activity. Drosophila S2 Gal4-VP16 UAS-luciferase, luminescence, 20 h. Potency, µM (titrated, usually from 53.6 µM), actives largely listed as inhibitors. hit rate 3.5% among 310,000. AID 2546, 2010;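 also: Gal4-VP16 expression switched on by copper sulfate through the metallothionein promoter; nearly all actives have a fitted effect of over 50% in size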
Six1-Eya2 blk = qHTS Assay for Inhibitors of the Six1/Eya2 Interaction. activity change, % (test concentration not listed). AID 651725, 2012. Homeobox protein SIX1 (Homo sapiens) + Protein phosphatase EYA2 (Homo sapiens), …. hit rate 0.56% among 360,000. AlphaScreen GST-Six1/His-Eya2 binding, biochemical; hits give low values; in the data active = activity change below about -65%; inconclusive = mostly about -30% to -63%
Target sequence (O00167 whole entry, looked up): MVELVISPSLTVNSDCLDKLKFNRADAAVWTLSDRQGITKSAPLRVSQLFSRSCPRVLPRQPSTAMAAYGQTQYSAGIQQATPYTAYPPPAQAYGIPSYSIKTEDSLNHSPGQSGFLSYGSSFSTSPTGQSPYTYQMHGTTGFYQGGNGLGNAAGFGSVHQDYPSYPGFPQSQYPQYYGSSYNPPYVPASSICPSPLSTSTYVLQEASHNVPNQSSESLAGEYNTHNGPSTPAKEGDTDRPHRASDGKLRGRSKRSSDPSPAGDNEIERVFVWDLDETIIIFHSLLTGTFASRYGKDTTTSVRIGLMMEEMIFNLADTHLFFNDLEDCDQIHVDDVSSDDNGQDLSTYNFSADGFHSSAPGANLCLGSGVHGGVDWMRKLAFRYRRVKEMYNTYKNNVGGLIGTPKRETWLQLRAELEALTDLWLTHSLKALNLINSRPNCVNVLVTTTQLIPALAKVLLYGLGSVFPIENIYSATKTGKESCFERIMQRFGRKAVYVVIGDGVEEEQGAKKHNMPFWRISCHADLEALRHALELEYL
Target sequence (Q15475 whole entry, looked up): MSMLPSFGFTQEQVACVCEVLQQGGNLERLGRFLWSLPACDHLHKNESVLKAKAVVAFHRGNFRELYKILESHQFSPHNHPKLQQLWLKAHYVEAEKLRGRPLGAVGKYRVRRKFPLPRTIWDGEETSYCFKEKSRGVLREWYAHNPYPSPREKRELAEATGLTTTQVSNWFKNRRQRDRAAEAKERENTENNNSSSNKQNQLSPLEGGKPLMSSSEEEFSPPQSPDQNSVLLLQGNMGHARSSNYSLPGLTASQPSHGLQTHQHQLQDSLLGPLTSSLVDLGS
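Six1/Eya2 binding was read as AlphaScreen signal after compounds were pinned into GST-Six1 plus His-tagged Eya2 (5X stock 250/500 nM) in pH 8.0 Tris/NaCl/TCEP buffer, beads added, then incubated 1 h, 37 C, dark.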
p53 reactivation = qHTS assay for re-activators of p53 using a Luc reporter | hit rate 0.063% among 320,000 | AID 504706, 2011 | Potency, µM (top dose mostly 92.2 µM), actives largely listed as activators | H1299 p53-A138V BP100-luciferase reporter, luminescence, 24 h; also: nearly all actives have a fitted effect of over 45% in size
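p53-null H1299 cells stably carrying temperature-sensitive p53-A138V and a BP100-luciferase reporter were pinned with compounds (4-point, 1:5 series) and held 24 hrs at 37 deg C. Luminescence was read 10 min after detection reagent.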
CtBP-E1A blk = qHTS Assay for Inhibitors of the CtBP/E1A Interaction | CtBP / adenovirus E1A interaction (AlphaScreen) | AlphaScreen GST-E1A/His-CtBP binding, 1536-well; hits give low values | activity change, % (no concentration beside the values) | hit rate 0.49% among 340,000 | AID 651724, 2012; in the data active = activity change below about -65%; inconclusive = mostly about -30% to -63%
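Protein mix (5X: 125 nM each GST-E1A, His-CtBP) was incubated with pinned compound 2 h at 37 deg C in dark, in 50 mM Tris pH 8.0 buffer with 300 mM NaCl. Glutathione donor and nickel acceptor beads followed; AlphaScreen signal read after 1 h.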
Of the large screens only hits and unclear results are named; the others gave an inactive call. Unless noted, calls follow the shape of the dose curve; as a rule, active = well fitted curve in the direction sought with a large enough effect; inconclusive = small, poorly fitted or top-dose-only effect, or another doubt; inactive = no such curve, though single readings can be large; an effect the other way counts as inactive or inconclusive.

O=C(CNC(=O)c1cccc(Br)c1)N/N=C/c1cc(Br)cc(Br)c1O	RORg inh 2.5µM, VP16 counter 13µM, CtBP-E1A blk inconclusive
CN(C)c1ncnc2ccc(-c3cccc(NS(C)(=O)=O)c3)cc12	RORg inh inconclusive (no result: Six1-Eya2 blk, p53 reactivation, CtBP-E1A blk)
S=C(NCc1ccccc1)NC1CCCc2ccccc21 (stereo not drawn)	RORg inh 2.5µM, VP16 counter 11µM (no result: CtBP-E1A blk)
O=C(COc1ccc(Cl)cc1)NNC(=O)c1ccccn1	RORg inh 10µM, VP16 counter inconclusive, Six1-Eya2 blk inconclusive, CtBP-E1A blk inconclusive
COc1ccc(/C=N/Nc2nnc(C)n2N)cc1OC	RORg inh 11µM, VP16 counter inconclusive, Six1-Eya2 blk inconclusive
CN(C)c1ccc(N=Nc2cccc3ccoc23)cc1	Six1-Eya2 blk -65, p53 reactivation inconclusive (no result: CtBP-E1A blk)
COc1ccc(NC(=S)N/N=C/c2cccn2Cc2ccc(F)cc2Cl)cc1	RORg inh 0.79µM, VP16 counter 2.8µM, Six1-Eya2 blk inconclusive
CC(C)c1ccc(/C=C2\SC(=O)N(CC(=O)NC3C=CS(=O)(=O)C3)C2=O)cc1 (stereo not drawn)	RORg inh inconclusive, VP16 counter 4.5µM, p53 reactivation inconclusive (no result: CtBP-E1A blk)
COc1ccc(CNc2ccc(S(N)(=O)=O)cc2)c(OC)c1OC	RORg inh inconclusive, VP16 counter 20µM
O=C(/C=C/c1ccccc1O)c1ccco1	RORg inh 7.9µM, VP16 counter 11µM (no result: p53 reactivation)
COC(=O)Cc1ccc(NC(=S)NCc2ccc(OC)cc2)cc1	RORg inh inconclusive
O=C(Nc1ccccn1)c1ccc(Cl)s1	p53 reactivation inconclusive
Cc1ccc(-c2nn(-c3ccccc3)cc2CC(=S)N2CCOCC2)cc1	RORg inh 18µM, VP16 counter inconclusive (no result: p53 reactivation, CtBP-E1A blk)
Oc1ccccc1-c1cc(-c2cccc(F)c2)n[nH]1	RORg inh inconclusive, VP16 counter inconclusive, p53 reactivation inconclusive
CC1(C)CN(c2ccccc2)C(=O)[C@H]1CC(=O)Nc1ccccc1	none (no result: RORg inh, VP16 counter, p53 reactivation)
CC(C)(C)c1nnc(N/N=C/c2ccccc2O)n(N)c1=O	RORg inh 10µM, VP16 counter 11µM, Six1-Eya2 blk -91, p53 reactivation inconclusive
CC(C)(C)c1ccc(CC(=O)N2CCC2(C)C(=O)NCCC#N)cc1 (stereo not drawn)	none (no result: RORg inh, VP16 counter, p53 reactivation)
Clc1ccccc1COc1ccccc1-c1nnco1	RORg inh 11.2µM, VP16 counter inconclusive
COc1cc(/C=C2\COC/C(=C\c3ccc(O)c(OC)c3)C2=O)ccc1O	RORg inh inconclusive, VP16 counter inconclusive
Cc1nc2c(-c3ccccc3)c(C)[nH]n2c(=O)c1Cc1ccccc1	RORg inh 2.8µM, VP16 counter 7.1µM, Six1-Eya2 blk inconclusive (no result: CtBP-E1A blk)
COc1ccc(OC)c(C2=NS(=O)(=O)N(C)C(C(=O)Nc3ccc(F)cc3F)=C2)c1	RORg inh inconclusive
C=C1CCN(C(Cc2ccccc2)C(=O)NCc2ccc(Cl)c(Cl)c2)S(=O)(=O)c2ccccc21 (stereo not drawn)	none (no result: Six1-Eya2 blk, p53 reactivation, CtBP-E1A blk)
CCOc1cccc(C(=O)NC(=S)Nc2cccc(C)c2)c1	RORg inh 2.5µM, VP16 counter 10µM
COc1ccc2cc(C(=O)N/N=C/c3sc4ccccc4c3O)ccc2c1	RORg inh 3.5µM, VP16 counter inconclusive, Six1-Eya2 blk inconclusive, p53 reactivation inconclusive, CtBP-E1A blk inconclusive
O=C1[C@H]2[C@H]3[C@H](O)[C@H](O)C/C(=N/OC[C@@H](O)COCc4ccco4)[C@H]3CC[C@@H]2C(=O)N1c1cccc(Oc2ccccc2)c1	none (no result: Six1-Eya2 blk, p53 reactivation, CtBP-E1A blk)
CC1CN(C(=S)Nc2ccccc2)CC(C)O1 (stereo not drawn)	none (no result: p53 reactivation, CtBP-E1A blk)
CSc1ccccc1OCc1cc(C(=O)N(Cc2nccn2C)C(C)C)no1	none
S=c1[nH]nc(C2CCCCC2)n1/N=C/c1ccc(Br)cc1	RORg inh 1.41µM, VP16 counter inconclusive
O=C(Nc1ncc(Cc2ccccc2Cl)s1)C1=NCCN1	RORg inh 4µM, VP16 counter 3.2µM
Cc1ccc2c(CC(=O)NC3=NCCS3)coc2c1	RORg inh inconclusive, VP16 counter inconclusive
C/C(=N\NC(=O)C1COc2ccccc2O1)c1ccc(C)o1 (stereo not drawn)	none
CN(C)Cc1nnnn1-c1ccccc1	none
Nc1nonc1-n1nnc(C(=O)N/N=C/c2cccs2)c1CSc1ccccc1	RORg inh inconclusive, VP16 counter 5.01µM
Cc1ccc2nc(-c3ccc(NC(=S)NC(=O)C(C)C)cc3)sc2c1	RORg inh 1.1µM, VP16 counter 2.8µM, p53 reactivation inconclusive
O=C1CC(SCCO)C(=O)N1c1ccccc1 (stereo not drawn)	none
Cc1scc(-c2n[nH]c(=S)n2Cc2ccccc2)c1C	RORg inh 2.2µM, VP16 counter 11µM
CCN(Cc1nc2ccccc2c(=O)[nH]1)Cc1cc(=O)oc2cc(OC)ccc12	RORg inh 14µM, VP16 counter 16µM
CN(CCc1cn[nH]c1)Cc1nc(C(c2ccccc2)c2ccccc2)no1	RORg inh 10µM, VP16 counter inconclusive
Cc1cc(C)cc(NC(=S)N2CC(C)OC(C)C2)c1 (stereo not drawn)	RORg inh 16µM, VP16 counter inconclusive
CN(C)C(=O)c1ccc(-c2ccc3ncnc(N(C)Cc4ccco4)c3c2)cc1	VP16 counter inconclusive (no result: Six1-Eya2 blk, p53 reactivation, CtBP-E1A blk)
CCOC(=O)C1(C)CCCN1C(=O)c1ccc2ccccc2c1 (stereo not drawn)	none (no result: RORg inh, VP16 counter, p53 reactivation)
Cc1ccc(NC(=S)NCc2cccn2C)cc1	RORg inh 4µM, VP16 counter inconclusive
O=C(NNC(=O)c1cccnc1)c1ccncc1	none
Cn1cccc1C(=O)N1CCC2(CCN(Cc3ccccc3)CC2)CC1	none (no result: Six1-Eya2 blk, p53 reactivation, CtBP-E1A blk)
COc1ccc(OC)c2c1C(=O)c1ccccc1C2=O	Six1-Eya2 blk inconclusive, CtBP-E1A blk inconclusive
COc1ccccc1/C=C/C(=O)NCC(=O)N/N=C/c1ccc2c(c1)OCO2	none
O=C(O)CCN1C(=O)/C(=C/c2ccc(-c3nc4ccccc4s3)o2)SC1=S	Six1-Eya2 blk inconclusive, p53 reactivation inconclusive
CN1CCN(c2ccc(S(=O)(=O)N3CCOCC3)cc2NC(=O)COc2ccc(C#N)cc2)CC1	none (no result: RORg inh, VP16 counter, p53 reactivation)
C/C(=C(/CCO)SS/C(CCO)=C(\C)N(C=O)Cc1cnc(C)nc1N)N(C=O)Cc1cnc(C)nc1N	none (no result: Six1-Eya2 blk, p53 reactivation, CtBP-E1A blk)
Cc1c([N+](=O)[O-])oc2c1C(=O)NCCC2	none (no result: RORg inh, VP16 counter, p53 reactivation)
Cc1ccn2c(Nc3ccccc3)c(-c3ccccn3)nc2c1	RORg inh 16µM, Six1-Eya2 blk -74, CtBP-E1A blk -78
Cc1cccc(C(=O)NC(=S)N2CCN(C(=S)NC(=O)c3cccc(C)c3)CC2)c1	RORg inh 0.79µM, VP16 counter 0.79µM
O=C(N/N=C/c1ccc(F)cc1)c1ccccc1	none
CCCCCCn1c(SCCCC)nc2c1c(=O)[nH]c(=O)n2C	none (no result: VP16 counter)
O=C(CSc1ncnc2c1nnn2Cc1ccccc1F)NCC1CCCO1 (stereo not drawn)	RORg inh 13µM
CC(C)COC(=O)N1C(COCc2ccccc2)CCC=CS1(=O)=O (stereo not drawn)	RORg inh inconclusive (no result: Six1-Eya2 blk, p53 reactivation, CtBP-E1A blk)
Cc1ccc(OCC(=O)NCc2n[nH]c(=O)c3ccccc23)cc1	none (no result: RORg inh, VP16 counter)
